Experimental data published in PubChem BioAssay AID1159580 (chemical genetic matrix, 2015).
“And” between values parts separate entries of the source, which are not always exact repeats. Equal values may be shown once. Hit rate of the full screen: of about 5,500 compounds, about 2,000 (36%) were called active. Not shown: some 18% with an inconclusive outcome. No stated cut-off is given here; in the data, active means normalized growth mostly below about 0.91 (no sharp cut-off); inconclusive means no clear call, values can overlap the other calls; inactive means mostly above about 0.92. Some of the results follow.

Assay: chemical genetic growth profiling, strain panel (AID 1159580);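 further: tested at 20 µM; growth read once vehicle control cultures reached saturation at 30 °C; 1 = growth at the plate median or of vehicle wells; lower values mean less growth of the strain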
Settings: growth OD

Measured: normalized growth

CN(C)CCCN1c2ccccc2CCc2ccccc21
inactive: S. cerevisiae deletion strains, locus YJR075W, strain HOC1, active compounds read low 0.97 | S. cerevisiae deletion strains, locus YKL009W, strain mrt4, active compounds read low 0.992 | S. cerevisiae deletion strains, locus YKL068W, active compounds read low 0.992 | S. cerevisiae deletion strains, locus YKL085W, strain MDH1 (second series), active compounds read low 0.987 | S. cerevisiae deletion strains, locus YKL085W, strain MDH1, active compounds read low 0.987 | S. cerevisiae deletion strains, locus YKL160W, strain elf1, active compounds read low 1 | S. cerevisiae deletion strains, locus YKR001C, strain vps1, active compounds read low 0.988 | S. cerevisiae deletion strains, locus YKR026C, strain gcn3, active compounds read low 1.01 | S. cerevisiae deletion strains, locus YKR091W, strain srl3, active compounds read low 1.01 | S. cerevisiae deletion strains, locus YLL001W, strain dnm1, active compounds read low 0.994 | S. cerevisiae deletion strains, locus YLL026W, active compounds read low 0.999 | S. cerevisiae deletion strains, locus YLL041C, strain sdh2, active compounds read low 1.01 | S. cerevisiae deletion strains, locus YLR027C, strain aat2, active compounds read low 1 | S. cerevisiae deletion strains, locus YLR039C, strain RIC1, active compounds read low 1.15 | S. cerevisiae deletion strains, locus YLR058C, strain SHM2, active compounds read low 1 | S. cerevisiae deletion strains, locus YLR102C, strain apc9, active compounds read low 0.984 | S. cerevisiae deletion strains, locus YLR113W, strain HOG1, active compounds read low 1.01 | S. cerevisiae deletion strains, locus YLR221C, strain rsa3, active compounds read low 0.98 | S. cerevisiae deletion strains, locus YLR258W, strain gsy2, active compounds read low 0.989 | S. cerevisiae deletion strains, locus YLR262C, strain YPT6 (second series), active compounds read low 1.04 | S. cerevisiae deletion strains, locus YLR262C, strain YPT6, active compounds read low 1.25 | S. cerevisiae deletion strains, locus YLR268W, strain sec22, active compounds read low 0.994 | S. cerevisiae deletion strains, locus YLR320W, strain mms22, active compounds read low 0.991 | S. cerevisiae deletion strains, locus YLR330W, strain CHS5, active compounds read low 1.01 | S. cerevisiae deletion strains, locus YLR342W, strain FKS1 (second series), active compounds read low 0.997 | S. cerevisiae deletion strains, locus YLR342W, strain FKS1, active compounds read low 1 | S. cerevisiae deletion strains, locus YLR357W, strain rsc2, active compounds read low 1.01 | S. cerevisiae deletion strains, locus YLR370C, strain arc18, active compounds read low 1.01 | S. cerevisiae deletion strains, locus YLR371W, strain rom2, active compounds read low 0.987 | S. cerevisiae deletion strains, locus YLR384C, strain iki3, active compounds read low 1.01 | S. cerevisiae deletion strains, locus YLR418C, strain cdc73, active compounds read low 0.956 | S. cerevisiae deletion strains, locus YML016C, strain PPZ1, active compounds read low 1.01 | S. cerevisiae deletion strains, locus YML032C, strain rad52, active compounds read low 0.996 | S. cerevisiae deletion strains, locus YML120C, strain ndi1, active compounds read low 0.992 | S. cerevisiae deletion strains, locus YML124C, strain tub3, active compounds read low 0.996 | S. cerevisiae deletion strains, locus YMR058W, strain fet3, active compounds read low 1.01 | S. cerevisiae deletion strains, locus YMR078C, strain ctf18, active compounds read low 0.985 | S. cerevisiae deletion strains, locus YMR125W, strain sto1, active compounds read low 1.01 | S. cerevisiae deletion strains, locus YMR129W, active compounds read low 1 | S. cerevisiae deletion strains, locus YMR205C, strain PFK2, active compounds read low 0.998 | S. cerevisiae deletion strains, locus YMR223W, strain ubp8, active compounds read low 0.962 | S. cerevisiae deletion strains, locus YMR231W, strain pep5, active compounds read low 0.998 | S. cerevisiae deletion strains, locus YMR263W, strain SAP30, active compounds read low 1 | S. cerevisiae deletion strains, locus YMR307W, strain GAS1, active compounds read low 1.09 and 0.988 | S. cerevisiae deletion strains, locus YNL067W, strain RPL9B, active compounds read low 1 | S. cerevisiae deletion strains, locus YNL071W, strain lat1, active compounds read low 1 | S. cerevisiae deletion strains, locus YNL128W, strain TEP1, active compounds read low 1 | S. cerevisiae deletion strains, locus YNL153C, strain GIM3, active compounds read low 1.01 | S. cerevisiae deletion strains, locus YNL175C, strain NOP13, active compounds read low 1 | S. cerevisiae deletion strains, locus YNL183C, strain NPR1, active compounds read low 0.942 | S. cerevisiae deletion strains, locus YNL197C, strain WHI3, active compounds read low 1 | S. cerevisiae deletion strains, locus YNL209W, strain ssb2, active compounds read low 1.03 | S. cerevisiae deletion strains, locus YNL224C, strain SQS1, active compounds read low 1.05 | S. cerevisiae deletion strains, locus YNL233W, strain BNI4, active compounds read low 1.01 | S. cerevisiae deletion strains, locus YNL248C, strain rpa49, active compounds read low 0.988 | S. cerevisiae deletion strains, locus YNL250W, strain rad50, active compounds read low 0.987 | S. cerevisiae deletion strains, locus YNL271C, strain bni1, active compounds read low 0.993 | S. cerevisiae deletion strains, locus YNL298W, strain CLA4, active compounds read low 1 | S. cerevisiae deletion strains, locus YNL307C, strain MCK1, active compounds read low 0.982 | S. cerevisiae deletion strains, locus YNL322C, strain KRE1 (second series), active compounds read low 0.997 | S. cerevisiae deletion strains, locus YNL322C, strain KRE1, active compounds read low 1 and 0.979 | S. cerevisiae deletion strains, locus YNR049C, strain mso1, active compounds read low 1.03 | S. cerevisiae deletion strains, locus YNR052C, strain pop2, active compounds read low 0.978 | S. cerevisiae deletion strains, locus YOL006C, strain TOP1, active compounds read low 0.946 | S. cerevisiae deletion strains, locus YOL012C, strain htz1 0.613 | S. cerevisiae deletion strains, locus YOL147C, strain pex11, active compounds read low 0.994 | S. cerevisiae deletion strains, locus YOR001W, strain rrp6, active compounds read low 1 | S. cerevisiae deletion strains, locus YOR061W, strain CKA2, active compounds read low 1.01 | S. cerevisiae deletion strains, locus YOR069W, strain VPS5, active compounds read low 1 | S. cerevisiae deletion strains, locus YOR070C, strain gyp1, active compounds read low 1 | S. cerevisiae deletion strains, locus YOR080W, strain dia2, active compounds read low 0.995 | S. cerevisiae deletion strains, locus YOR083W, strain WHI5 (second series), active compounds read low 1.07 | S. cerevisiae deletion strains, locus YOR083W, strain WHI5, active compounds read low 0.995 | S. cerevisiae deletion strains, locus YOR106W, strain vam3, active compounds read low 0.997 | S. cerevisiae deletion strains, locus YOR136W, strain idh2, active compounds read low 0.999 | S. cerevisiae deletion strains, locus YOR144C, strain elg1, active compounds read low 0.992 | S. cerevisiae deletion strains, locus YOR184W, strain ser1, active compounds read low 1.02 | S. cerevisiae deletion strains, locus YOR231W, strain MKK1, active compounds read low 0.975 | S. cerevisiae deletion strains, locus YOR265W, strain rbl2, active compounds read low 1.01 | S. cerevisiae deletion strains, locus YOR270C, strain vph1, active compounds read low 0.932 | S. cerevisiae deletion strains, locus YOR290C, strain snf2, active compounds read low 1 | S. cerevisiae deletion strains, locus YOR316C, strain cot1, active compounds read low 0.993 | S. cerevisiae deletion strains, locus YPL051W, strain arl3, active compounds read low 0.992 | S. cerevisiae deletion strains, locus YPL055C, strain LGE1, active compounds read low 0.99 and 0.992 | S. cerevisiae deletion strains, locus YPL078C, strain atp4, active compounds read low 1.01 | S. cerevisiae deletion strains, locus YPL106C, strain sse1, active compounds read low 0.996 | S. cerevisiae deletion strains, locus YPL240C, strain hsp82, active compounds read low 1 | S. cerevisiae deletion strains, locus YPL241C, strain CIN2, active compounds read low 1.01 | S. cerevisiae deletion strains, locus YPL256C, strain CLN2, active compounds read low 0.972 | S. cerevisiae deletion strains, locus YPR119W, strain clb2, active compounds read low 0.99 | S. cerevisiae deletion strains, locus YPR141C, strain kar3, active compounds read low 0.993 | S. cerevisiae deletion strains, locus YPR163C, strain tif3, active compounds read low 0.982 | S. cerevisiae deletion strains, locus YPR167C, strain met16, active compounds read low 0.989 | S. cerevisiae deletion strains, strain wtn01, active compounds read low 0.988 | S. cerevisiae strains, strain wild type, active compounds read low 1.01
